Screens: PubChem BioAssay, The Scripps Research Institute Molecular Screening Center
Rows were chosen to be rich in hits. Some 3.5% of all compounds tested hit in one or more screens of this group.
TEAD-YAP block = TEAD-YAP interaction inhibition; HEK-TIYL cells, TEAD-Gal4/YAP UAS-luciferase luminescence; inhibition, % at 9.12 µM; actives 1.4% (n = 640,000); AID 1259422; in the data active = inhibition above about 32%
GPR151 ag = human GPR151 activation | actives 1% (n = 650,000) | PathHunter beta-arrestin GPR151 cells, luminescence | Q8TDV0 | activation, % at 11.2 µM | AID 1508602; in the data active = activation above about 4.9%
Target sequence (Q8TDV0 whole entry, looked up): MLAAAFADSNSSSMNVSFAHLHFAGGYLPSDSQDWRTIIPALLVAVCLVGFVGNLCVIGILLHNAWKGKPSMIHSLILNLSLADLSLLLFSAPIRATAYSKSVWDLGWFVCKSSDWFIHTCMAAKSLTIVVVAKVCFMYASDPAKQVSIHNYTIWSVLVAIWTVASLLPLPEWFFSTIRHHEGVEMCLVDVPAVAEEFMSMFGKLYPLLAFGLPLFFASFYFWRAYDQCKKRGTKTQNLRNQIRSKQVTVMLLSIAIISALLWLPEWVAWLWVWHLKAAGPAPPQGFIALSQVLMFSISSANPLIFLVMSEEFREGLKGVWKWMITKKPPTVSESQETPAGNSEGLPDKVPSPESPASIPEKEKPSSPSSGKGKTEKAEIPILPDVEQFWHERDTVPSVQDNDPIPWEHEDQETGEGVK
FBW7 activator = activators of human E3 ligase FBW7; AlphaScreen FBW7–phospho-cyclin E peptide binding, activator screen; normalized activity (activation), % at 26.1 µM; actives 0.13% (n = 650,000); in the data active = normalized activity above about 1.9%;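 also: purified mutant Fbw7 with reduced substrate affinity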
MITF primary = inhibitors of human MITF | O75030 | AID 1259374 | inhibition, % at 2.6 µM | AlphaScreen MITF homodimerization, bead proximity signal | actives 0.91% (n = 650,000); in the data active = inhibition above about 50%
GPR151 conf act = human GPR151 activation, confirmation screen; shares compounds with GPR151 ag; GPR151 PathHunter beta-arrestin cells, luminescence, 90 min; % of EA-reagent control over plate median; activation, % at 11.2 µM; 6,700 tested, under 10 active; AID 1508609;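 active = mean percent activation across replicates above the confirmation screen cutoff of 4.91%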
GPR119 ag = counter-screen for GPR151 activators: effect on human GPR119. GPR119 PathHunter beta-arrestin cells, luminescence, 90 min; 0 = compound-well median, 100 = enzyme-acceptor control. actives 0.3% (n = 6,700). activation, % at 11.2 µM. shares compounds with GPR151 ag;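 active = mean percent activation in the counterscreen above 29.09%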;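 also: counterscreen on off-target GPR119 to flag nonselective hits from the GPR151 activator screen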
A number is an active result; n = inactive; x = no result shown; ! = a repeat was not active.

SMILES	TEAD-YAP block	GPR151 ag	FBW7 activator	MITF primary	GPR151 conf act	GPR119 ag
CCOC(=O)C1CCCCN1Cc1cc(C)c(OC)cc1C (stereo not given)	n	4.9	n	n	n	n
CC(C)c1ccc(NC(=O)c2ccc(F)c(S(=O)(=O)NC3CCCCCC3)c2)cc1	n	n	n	n	x	x
CCOC(=O)c1ccccc1NC(=O)CN(c1ccc(OC)c(Cl)c1)S(C)(=O)=O	n	n	n	n	x	x
COc1cccc(-n2nnc3c(N4CCN(S(=O)(=O)c5cc(F)ccc5F)CC4)ncnc32)c1	n	6.0	n	n	n	n
CC(C)CC1NC(=O)N(CC(=O)Nc2ccc(F)cc2)C1=O (stereo not given)	n	n	n	n	x	x
O=C(CCC(=O)Nc1ccccc1Cl)NNC(=O)c1ccccc1[N+](=O)[O-]	n	7.5	n	n	n	n
COCCNC(=O)C1C2C=CC3(CN(Cc4ccc(C)cc4)C(=O)C13)O2 (stereo not given)	n	14	n	n	n	n
CC(C)OC(=O)c1cccc(C(=O)Oc2ccc(Br)cc2)n1	n	6.7	n	n	n	n
COc1ccc(CN(C)CCN(C)C)c(OC)c1C	n	6.6	n	n	n	n
O=C(O)CN(CCN(CC(=O)O)CC(=O)O)CCN(CC(=O)O)CC(=O)O	n	8.1!	n	n	n	n
c1cnc(Nc2nccc(Nc3ccc(N4CCOCC4)cc3)n2)cn1	n	n	n	n	x	x
O=C(Cc1ccc(F)cc1)NCCc1nnc2n1CCN(Cc1cc3ccccc3o1)CC2	n	5.1	n	n	n	n
COc1ccc(-n2nc3c(c2NC(=O)c2cccc(OC)c2)CSC3)cc1	n	6.1	n	n	n	n
CCOC(=O)CC(=O)N1c2ccccc2NC(=O)C1CC (stereo not given)	n	n	n	n	x	x
O=C1NC(=O)C(CCCc2ccccc2)(C2CCN(C(=O)Cc3cccs3)CC2)N1 (stereo not given)	n	n	n	n	x	x
CCOc1ccccc1-n1nnnc1SCC(=O)NC(C)(C)C	n	6.9	n	n	n	n
O=C(CSc1cn(CC(=O)N2CCOCC2)c2ccccc12)NC1CCCC1	n	5.4	n	n	n	n
COC(=O)c1ccc2c(c1)C1C=CCC1C(c1ccc(F)cc1)N2 (stereo not given)	n	n	n	n	x	x
O=C(Cc1ccccc1)Nc1cnn(-c2cccc(C(=O)Nc3ccc(Cn4ccnc4)cc3)c2)c1	n	n	n	n	x	x
CC(=O)c1c(C)[nH]c(C(=O)N2CCN(c3ccccc3)CC2)c1C	n	13	n	n	n	n
Cc1nc(N(C)c2ccc(C(C)C)cc2)c2c(C)c(C(=O)Nc3cc(C)on3)sc2n1	n	n	n	n	x	x
O=C(c1cccc(F)c1)N1CCC(Cn2cnc3ccccc32)CC1	n	n	n	n	x	x
CCOC(=O)C1=CN(C)C=C(C(=O)OCC)C1c1cccc(OC)c1OC	n	n	n	n	x	x
Cc1ccc(C)c(NC(=O)Nc2ccc(Nc3nc(C)cc(N4CCOCC4)n3)cc2)c1	n	n	n	n	x	x
CN1CCc2ccc(NC(=O)C3(c4ccccc4)CC3)cc2C1	n	n	n	n	x	x
SMILES	TEAD-YAP block	GPR151 ag	FBW7 activator	MITF primary	GPR151 conf act	GPR119 ag
O=C(COC(=O)c1ccc2ccccc2n1)c1ccc(Cl)c(Cl)c1	n	5.6	n	n	n	n
CC12CCC(C(=O)Nc3ccc(F)c(F)c3)(CC1=O)C2(C)C (stereo not given)	n	8.8	n	n	n	n
O=C(CCc1nnc(-c2ccsc2)o1)N1CCCCC1CCc1ccccn1 (stereo not given)	n	6.5	n	n	n	n
CCCOC(=O)C1=C(C)NC2=C(C(=O)CCC2)C1c1ccccc1OC (stereo not given)	n	n	n	n	x	x
CC(C)OC(=O)c1cc2cc(Br)cc(Br)c2oc1=O	n	n	n	n	x	x
COc1ccc(-n2nc(C(=O)NCC(=O)Nc3ccc(OC)c(OC)c3)c3ccccc3c2=O)cc1Cl	n	6.3	n	n	n	n
Cc1nc2nc[nH]n2c(=O)c1NS(=O)(=O)c1ccc(F)cc1	n	n	n	n	x	x
COc1ccc(C2(C(=O)NC(C)c3nc(-c4cccnc4)n[nH]3)CCCCC2)cc1 (stereo not given)	n	n	n	n	x	x
COc1ccc(Cl)cc1C(=O)NCCCN1CCN(c2ccccc2)CC1	n	n	n	n	x	x
COc1cccc(CNC(=O)c2cc3ccc(-c4cn[nH]c4)cc3n2CCCO)c1	n	5.5	n	n	n	n
O=C(C1CC1)N1CCN(c2cccc(Cl)c2)CC1	n	n	n	n	x	x
O=C(Cn1c(=O)[nH]c2ccsc2c1=O)NC1CCCCC1	n	5.3	n	n	n	n
Cc1ccc(C(=O)N[C@H]2C[C@H]3C(=O)N[C@H](C)C(=O)N3C2)cc1	n	5.9	n	n	n	n
Brc1ccc2ncnc(Nc3cccc4ccccc34)c2c1	n	11.3	n	n	n	n
CC1CCN(C(=O)CSc2nc(=O)n(CCO)c3c2CCCC3)CC1	n	8.3	n	n	n	n
Cc1oc(-c2ccccc2Cl)nc1CS(=O)CC(=O)NCc1ccccn1 (stereo not given)	n	n	n	n	x	x
CCC(=O)Nc1nnc(SCC(=O)Nc2cccc(Cl)c2)s1	n	8.8	n	n	n	n
CC(C)CCN1C(=O)CC(NNC(=O)c2ccc(F)cc2)C1=O (stereo not given)	n	5.7	n	n	n	n
CC1(C)CC(C(=O)N2CCC[C@@H]3CN(C(=O)CCc4ccccc4)CC[C@H]32)CCO1 (stereo not given in full)	n	n	n	n	x	x
CCCCSc1nnc2c(n1)OC(c1ccccc1OCC(=O)OCC)Nc1ccccc1-2 (stereo not given)	n	5.1	n	n	n	n
CCC(C)CC(=O)N1CCc2nnc(CNC(=O)CCc3cccnc3)n2CC1 (stereo not given)	n	9.0	n	n	n	n
C/C(=C\C(=O)OCC(=O)NC1CCCCCC1)C(=O)OCC(=O)NC1CCCCCC1	n	n	n	n	x	x
COc1ccccc1NC(=O)Cn1cnc2sc(C(=O)Nc3cc(F)ccc3C)c(C)c2c1=O	n	n	n	n	x	x
CCN(CC)c1nc(Nc2ccccc2)nc(N2CCN(c3ccccn3)CC2)n1	n	n	n	n	x	x
COc1ccc(C(=O)NCCC(c2ccccc2)c2ccccc2)cc1OC	n	19	n	n	n	n
SMILES	TEAD-YAP block	GPR151 ag	FBW7 activator	MITF primary	GPR151 conf act	GPR119 ag
COc1ccc(NC(=O)n2cc(C)cn2)cc1OC	n	5.2	n	n	n	n
CN(CC1COCCO1)C(=O)c1cc(COc2c(F)cccc2F)on1 (stereo not given)	n	16.2	n	n	n	n
O=C(CN1Cc2ccccc2OC(c2ccccc2F)C1)N1CCCC1c1n[nH]c(=O)[nH]1 (stereo not given)	n	7.5	n	n	n	n
O=[N+]([O-])c1ccc(OCCN2CCCC2)cc1	n	n	n	n	x	x
CCn1c2ccccc2c2cc(CN3CCN(C(=O)c4ccc(OC)cc4)CC3)ccc21	n	n	n	n	x	x
COC(=O)COc1cccc(-c2nc(Nc3ccc4[nH]ncc4c3)c3ccccc3n2)c1	n	n	n	n	x	x
CCOc1cc(C2Nc3ccccc3NC3=C2C(=O)CC(c2ccc(OC)cc2)C3)cc(Cl)c1O (stereo not given)	n	4.9	n	n	n	n
